ssDAF-12 act – activates DAF-12 receptor from parasite S. stercoralis; 370,000 compounds, 1% hits; AID 652126; activation, % at 6.8 µM; HEK293 ssDAF-12/GRIP1 lit1-tk-luc reporter, luminescence; % of 3 µM dafachronic acid response;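 active = activation above the mean over all tested compounds plus 3 SD, cut at about 0.9% in these data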
DAX1 StAR inh – blocks DAX1 repression of SF-1 activated StAR promoter. HEK293T StAR-luciferase reporter, SF-1/DAX-1 repression relief. 370,000 compounds, 1.1% hits. inhibition, % at 6.8 µM;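 active = inhibition above the mean over all tested compounds plus 3 SD, cut at about 3.6% in these data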;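 also: higher inhibition means more luminescence from relief of DAX-1 repression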
hgDAF12 agonist – hgDAF-12 agonism, primary luciferase screen. HEK293 GAL4-hgDAF12 UAS-luciferase reporter, agonist luminescence; normalized to butyrate control. activation, % at 6.8 µM. 370,000 compounds, 1.8% hits. AID 687014;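 active = activation above a cutoff set at the mean of all screened compounds plus 3 SD, cut at about 10% in these data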
hcDAF-12 act – H. contortus DAF-12 activation, primary screen | HEK293 hcDAF-12 lit1-tk-luc reporter, luminescence; 0% DMSO, 100% Δ7-dafachronic acid | AID 652067 | activation, % at 6.8 µM | 370,000 compounds, 1.4% hits;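 active = activation above the mean of all tested compounds plus 3 SD, cut at about 5.5% in these data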
SMARCA2 act – SMARCA2 function activation, primary screen; 370,000 compounds, 1% hits; MG213 cells, MMTV-luciferase reporter, dexamethasone, overnight; activation, % at 9.1 µM; AID 652017; in the data active = activation above about 7.8%
hgDAF12 conf – confirmation of H. glycines DAF-12 agonists; shares compounds with hgDAF12 agonist; HEK293 GAL4-hgDAF12 luciferase reporter, agonist mode; percent of butyrate response; activation, % at 6.8 µM; 3,300 compounds, 80% hits; AID 743050;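 active = mean activation over triplicate wells above the hit cutoff derived from the earlier primary screen, cut at about 11% in these data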
LXR ag 2 – activates human LXR-beta, counter-screen for DAF-12 agonists; shares compounds with hgDAF12 agonist; HEK293 Gal4-LXR luciferase reporter, 24 h; activation, % at 6.8 µM; 3,300 tested, under 10 active; AID 743051;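 active = mean activation of the triplicate above a set limit carried over from the primary screen, none filed active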
Target sequence (P55055 whole entry, looked up, the tested form may be a part): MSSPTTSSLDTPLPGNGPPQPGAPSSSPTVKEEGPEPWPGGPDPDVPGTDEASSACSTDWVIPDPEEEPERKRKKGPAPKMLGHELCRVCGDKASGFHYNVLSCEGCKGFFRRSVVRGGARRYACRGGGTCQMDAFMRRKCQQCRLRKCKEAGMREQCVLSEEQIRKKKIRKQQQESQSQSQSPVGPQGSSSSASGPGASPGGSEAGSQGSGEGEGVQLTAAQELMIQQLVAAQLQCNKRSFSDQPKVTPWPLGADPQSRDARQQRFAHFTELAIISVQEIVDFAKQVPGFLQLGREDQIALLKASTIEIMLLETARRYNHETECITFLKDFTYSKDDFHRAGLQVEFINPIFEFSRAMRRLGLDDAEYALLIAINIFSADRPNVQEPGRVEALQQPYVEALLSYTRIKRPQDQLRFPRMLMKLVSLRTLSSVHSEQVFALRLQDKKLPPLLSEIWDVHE
Numbers stand for hits; - = inactive; . = not tested or not shown. Hits are enriched below; roughly 4.2% of the tested compounds scored in any of these assays.

SMILES	ssDAF-12 act	DAX1 StAR inh	hgDAF12 agonist	hcDAF-12 act	SMARCA2 act	hgDAF12 conf	LXR ag 2
Cc1cc(-c2nnc(SCC(=O)Nc3cccc4ccccc34)n2N)n[nH]1	-	-	-	-	-	.	.
COc1ccc(CCN(Cc2cccs2)S(=O)(=O)c2ccc(F)cc2)cc1OC	-	-	-	-	-	.	.
CCCCCCCCS(=O)C1CCS(=O)(=O)C1 (stereo unspecified)	-	-	-	-	-	.	.
CC(C)Cc1ccc(/C=C/C(=O)N2CCCCC2)cc1	-	4.5	16	-	-	14	-
Cc1ccsc1/C=C1\Oc2cc(O)ccc2C1=O	-	4.5	24	-	-	-	-
O=c1c(O)c(-c2ccc(O)cc2)oc2cc(O)cc(O)c12	-	-	15	-	-	-	-
O=C(Nc1ncc(Cc2cccc([N+](=O)[O-])c2)s1)c1ccco1	-	-	-	-	-	.	.
Cc1ccnc(NC(=O)c2cc3ccccc3o2)c1	-	-	-	-	-	.	.
COc1ccc(/C=N/NC(=O)c2ccc[nH]2)cc1	-	-	13.4	-	-	14.9	-
O=C(/C=C/c1ccccc1O)c1ccccc1	-	-	-	-	-	.	.
c1ccc(-c2nc(-c3ccccn3)nc(-c3ccccn3)n2)nc1	-	-	-	-	-	.	.
COC(=O)c1ccc(OS(=O)(=O)N(C)C)cc1	-	-	20.1	-	-	-	-
COC(=O)c1sc(NC(=O)c2ccc(C)o2)nc1C	-	-	14	-	-	10	-
Cc1cc(C(=O)COC(=O)c2cc(Cl)ccc2N)c(C)n1Cc1ccco1	-	3.7	14	-	-	13	-
CC(=O)c1cccc(NC(=O)NCc2ccc3c(c2)OCO3)c1	-	-	-	-	-	.	.
Cc1cc(C(=O)CSc2nnnn2C)c(C)n1-c1cccc(F)c1	-	-	13.6	-	-	14.8	-
CC(=O)Nc1ccc(OCC[n+]2cccc(C(N)=O)c2)cc1	-	-	20	-	-	-	-
C/C(=N\NC(=O)COc1ccccc1[N+](=O)[O-])c1cccs1	-	-	15.1	-	-	10.9	-
O=C(c1ccccc1)C1CCN(c2ncnc3sccc23)CC1	-	.	-	-	.	.	.
C=CCN(CC#Cc1ccc(C)cc1)Cc1ccc(OC)cc1OC	-	-	-	-	-	.	.
CCN(CC)CCNC(=O)c1cn(-c2ccccc2)nc1-c1cccs1	-	-	-	-	-	.	.
O=C(c1cc(-c2ccc(Cl)cc2)on1)N1CCCC1	1.1	-	13.5	-	-	15.7	-
O=C(N=C1N=C2C=CC(Br)=CN2Cc2ccccc21)c1ccc([N+](=O)[O-])cc1[N+](=O)[O-]	1.1	-	14	-	-	14	-
Cn1nnc2cc(C(=O)Nc3ccc4ccccc4c3)ccc21	-	-	15	-	-	17	-
Cc1ccccc1Cn1cc(NC(=O)c2cc(-c3ccco3)on2)cn1	-	-	39	-	-	-	-
SMILES	ssDAF-12 act	DAX1 StAR inh	hgDAF12 agonist	hcDAF-12 act	SMARCA2 act	hgDAF12 conf	LXR ag 2
C=CCOC(=O)C(CO)NC(=O)CCCC(=O)O (stereo unspecified)	-	-	-	-	-	.	.
O=C(Nc1ccn(Cc2ccccc2)n1)c1ccc(F)cc1	-	-	17.0	-	-	12.8	-
O=c1cc(-c2cccc(F)c2)oc2ccccc12	-	-	-	-	-	.	.
O=[N+]([O-])c1ccc(NN=Cc2ccc3c(c2)OCO3)nc1	-	-	15	-	-	17	-
COc1ccc(/C=N/N2CCOCC2)cc1OCc1ccccc1	-	-	-	-	-	.	.
O=C(Nc1ccccc1F)c1ccc2sc([C@@H]3O[C@H](CO)[C@H](O)[C@H](O)[C@H]3O)nc2c1	-	-	14	-	-	-	-
CC(C)C(N)c1csc(Nc2nncc3ccccc23)n1 (stereo unspecified)	-	-	14	-	-	-	-
Cc1cc(NC(=O)c2cccc(Oc3ccccc3)c2)n[nH]1	-	3.7	19	-	-	13	-
Cc1ccc(Nc2ncccc2C(N)=O)cc1[N+](=O)[O-]	-	-	16	-	-	14	-
COc1ccc(C(=O)Nc2ccc(SC(F)F)cc2)cc1	-	-	15.1	-	-	11.5	-
Nc1ccc(C#Cc2ccc3c(=O)c4ccccc4oc3c2)cc1	-	-	-	-	-	.	.
Nc1nc2ccccc2n1C(=O)c1cccs1	1.0	-	15	-	-	13	-
OC[C@@H]1CN(Cc2ccc(F)cc2)C[C@H](n2cnc3c(N4CCN(c5ccccc5)CC4)ncnc32)O1	-	-	-	-	-	.	.
COc1ccc(C(=O)Nc2ccc3c(c2)OCCO3)cc1Br	-	-	15	-	-	15	-
Cc1ccc2nc(CN(C)C(=O)[C@@H](Cc3ccccc3)NC(=O)[C@H]3O[C@@H](n4cnc(C(N)=O)n4)[C@H](O)[C@@H]3O)[nH]c2c1	-	-	-	-	-	.	.
CC(C)c1ccc(NC(=S)NC2CCCCCC2)cc1	-	-	16	-	-	-	-
CC(C)C[C@@H](CN1CCC[C@@H]1CN1C(=O)C(=O)NC[C@@H]1Cc1ccccc1)N1C[C@H](Cc2ccccc2)N(CC2CCCCC2)C(=O)C1=O	-	-	-	-	-	.	.
CS(=O)(=O)c1ccc2nc(NC(=O)Nc3cccc(Cl)c3)sc2c1	-	-	-	-	-	.	.
COc1ccc(CN2C(=O)CSCC2(C)C(=O)NCc2ccccc2)cc1 (stereo unspecified)	-	-	-	-	-	.	.
CC(=Nc1ccccc1)C1=C(O)C(Cc2ccc(F)cc2)NC1=O (stereo unspecified)	-	-	-	-	-	.	.
Cc1ccc(/C=N/NC(=O)c2ccccn2)s1	-	-	15.3	-	-	14.0	-
O=C(O)c1cc(-c2ccc3c(c2)OCCO3)n[nH]1	-	-	-	-	-	.	.
Cc1cccc(N=Nc2c(C)nn(-c3ccccc3)c2N)c1C	-	-	15.7	-	-	10.7	-
Cc1cc(C(=O)CSc2ncccn2)c(C)n1-c1cccc(F)c1	2.3	4.3	13.8	6.1	-	15.4	-
